In PubChem BioAssay (NCI) one finds growth data, which are given here for 40 compounds.

Structures are written as SMILES. Values joined by “and” are separate entries in the source; they are usually repeats but may differ in a detail not shown here. Equal values may be shown once. This is part of a sample that, as a whole, favours compounds with a hit. Of some 83,000 tested, about 20% had one in any assay.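 Single-concentration screen, 48 h exposure, 96-well plates. Endpoint: percent growth. Below 10 = active.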 Values without a mark were called inactive. Active and inactive are the calls of the source.

The first assay relates to UO-31 renal. The assay can be described thus: NCI-60 one-dose screen, 48 h (100 = growth as untreated, 0 = no growth, -100 = all killed). To be noted: 10 µM unless noted.
On to `CCOC(=O)c1ccccc1NC1=C(Cl)C(=O)c2nc(C)ccc2C1=O`, for which the growth is 91.9%. On to `Cc1ccc([C@H]2c3[nH]c4ccccc4c3C[C@H]3C(=O)N(CCCCCCC(=O)NO)CC(=O)N23)s1`, for which the growth is 71.9%. Same read-out and setting: the value for `NC1CC2(CCN(c3cnc(C(=O)Nc4cc(F)cc5cccnc45)cn3)CC2)C1` was 76.1%; that for `O=C(CSc1nc2ccccc2c(=O)n1-c1ccc(Cl)cc1)N/N=C/c1ccc(Oc2ccc(Cl)cc2)cc1` was 93.1%. For the compound `CCCCSC1=C(Cl)CN(c2ccc(Cl)cc2)C1=O`, the growth was 91.1%. Regarding `CC(=O)/C(N=Nc1ccc2oc(=O)ccc2c1)=C(\C)O`, the growth is 15.4%. Turning to `CCOC(=O)c1c(NC(=O)c2ccc(C(F)(F)F)cc2)sc2c3c(ccc12)OCN(C)C3`, the growth is 70.9%.

In another assay the test system is TK-10 renal. The description is as above. Particulars: 10 µM unless noted.
Regarding `NNc1nnc2nc(Nc3ccccc3)nc(Nc3ccc(S(N)(=O)=O)cc3)n12`, the growth is 106%. As for `Brc1ccc2[nH]cc(-c3nn4cc(-c5nccs5)nc4s3)c2c1`, the growth was 98.3%.

`Nn1c(=O)n(-c2cccc(C(F)(F)F)c2)c(=O)c2cc(-c3ccc(F)cc3F)ccc21`: the growth was 7.05% (active). As for `CN(C)CCNc1ccc2ncc(C#Cc3cncc(C(=O)Nc4ccc(CN5CCN(C)CC5)c(C(F)(F)F)c4)c3)n2n1`, the growth is 26.6%. Consider `O=S(=O)(Oc1ccc(-c2cn3ccoc3n2)cc1)C1CCCCC1`, for which the growth is 105%.

On to `O=C(N/N=C\c1ccc([N+](=O)[O-])cc1)c1ccc2nc(-c3ccc(Br)cc3)[nH]c2c1`, for which the growth is 64.6%. On the same count and under the same terms, then `Cc1ccsc1[C@H]1c2[nH]c3ccccc3c2C[C@H]2C(=O)N(CCCCCCC(=O)NO)CC(=O)N12`, with 84%; and `Cc1ccc(N2CCN(C3=C(Cl)C(=O)c4ncccc4C3=O)CC2)cc1`, with 133%; and `N#Cc1cccc(-c2cc(-c3ccc4c(c3)OCCO4)[nH]n2)c1`, with 76.8%. For `COc1cc2cc(Oc3ccc(NC(=O)c4cc(C(F)(F)F)cc(C(F)(F)F)c4)cc3)c(C)nc2cc1OCCN1CCOCC1`, the growth is 105%. On the same count and under the same terms, the value for `N#C/C(=N\Nc1ccc(F)cc1)C(=O)Nc1cc(-c2ccccc2)nn1-c1ccccc1` was 26.6%; that for `CN(C)CCCOc1ccc(C(=C(c2ccccc2)C2CCCC2)c2ccc(OCCCN(C)C)cc2)cc1` was -93% (active).

For `NC(=O)c1ncn2c(=O)n(CCF)nnc12`, the growth was 44.3%.

On to `CN1CCN(c2ccc(Nc3nc(NCCNS(=O)(=O)c4ccc(Cl)cc4)c4sccc4n3)cc2)CC1`, for which the growth was 128%. Still for that read-out and setting: the value for `COc1cc(-c2nc(-c3ccccc3)[nH]c2-c2ccnc(NCCCNS(=O)(=O)c3ccc(C(F)(F)F)cc3)n2)ccc1Cl` was 79.1% and 61.2%. On to `CC1(C)CC[C@]23CC[C@]4(C)[C@H](CC[C@@H]5[C@@]6(C)CC[C@H](N)C(C)(C)[C@@H]6CC[C@]54C)[C@H]2[C@H]1OC3`, for which the growth is 135%. On the same count and under the same terms, then `Clc1ccc2[nH]cc(-c3nn4cc(-c5cccnc5)nc4s3)c2c1`, with 184%; and `NS(=O)(=O)c1ccc(Nc2nc(N/N=C/c3ccc4c(c3)OCO4)nc(Nc3ccccc3)n2)cc1`, with 96.6%; and `Brc1cc(-c2cc(-c3ccc4c(c3)OCCO4)[nH]n2)cs1`, with 138%. Consider `CC1=C(C)C(=O)C(Nc2ccc(C)c(C)c2)=C(Br)C1=O`, for which the growth is 157%. Same read-out and setting: the value for `COC(=O)N1CCN(CCNCc2ccc(NC(=O)c3ccc(C)c(C#Cc4cnc5cccnn45)c3)cc2C(F)(F)F)CC1` was 68.9%; that for `O=C(CCCCCCN1CC(=O)N2[C@@H](c3cccs3)c3[nH]c4ccccc4c3C[C@H]2C1=O)NO` was 85.5%.

`C=C(C)[C@@H]1CC[C@]2(C(=O)N3CCN(C)CC3)CC[C@]3(C)[C@H](CC[C@@H]4[C@@]5(C)CC[C@H](OP(=O)(OCC)OCC)C(C)(C)[C@@H]5CC[C@]43C)[C@@H]12`: the growth was 108%. On the same count and under the same terms, the value for `CC(=O)N(O)CCCCCNC(=O)CCC(=O)N(O)CCCCCNC(=O)CCC(=O)N(O)CCCCCN(CCCCCCCCCC[P+](c1ccccc1)(c1ccccc1)c1ccccc1)CCCCCCCCCC[P+](c1ccccc1)(c1ccccc1)c1ccccc1` was 26.5%. Same read-out and setting: then `Cc1[nH]c(C(=O)Nc2ccccc2OCc2cccc(C(=O)NCCN)c2)cc1Cl`, with 98.9%; and `CCOC(=O)Nc1ccc2c(ccn2C(=O)c2cccc(F)c2)c1`, with 59.9%; and `O=C(Nc1ccc(N=Cc2c(O)[nH]c3ccccc23)cc1)Nc1ccc(S(=O)(=O)Nc2ncccn2)cc1`, with 108%. Still for that read-out and setting: the value for `Fc1cccc(Cl)c1/C=N/Nc1nc(N/N=C/c2c(F)cccc2Cl)nc(N2CCCCC2)n1` was 27.2%. Turning to `CCc1nnc(NC(=O)c2cc(-c3ccc(Cl)cc3Cl)oc2C)s1`, the growth was 114%. In the case of `C/C(=N\NC(=O)Nc1ccccc1)c1nnn(-c2ccc([N+](=O)[O-])cc2)c1C`, the growth was 99.7%. On to `C#C[C@]1(O)CC[C@H]2[C@@H]3CC=C4c5sc(Nc6cc(Cl)ccc6OC)nc5CC[C@]4(C)[C@H]3CC[C@@]21C`, for which the growth is 48.4%. Turning to `O=C(O)CC1CCN(c2ccc3nnc(Cl)n3n2)CC1`, the growth is 102%. Turning to `Cc1cc2nc(C(Cl)Cl)nc(-c3ccc(S(=O)(=O)N(C)C)cc3)n2n1`, the growth is 85%. The same measure, in the same setting: the value for `CCOC(=O)c1ccccc1NC1=C(Cl)C(=O)c2nc(C)ccc2C1=O` was 147%.

Take `Cc1ccc([C@H]2c3[nH]c4ccccc4c3C[C@H]3C(=O)N(CCCCCCC(=O)NO)CC(=O)N23)s1`: the growth was 64.2%. For the compound `NC1CC2(CCN(c3cnc(C(=O)Nc4cc(F)cc5cccnc45)cn3)CC2)C1`, the growth was 88%. Same read-out and setting: then `O=C(CSc1nc2ccccc2c(=O)n1-c1ccc(Cl)cc1)N/N=C/c1ccc(Oc2ccc(Cl)cc2)cc1`, with 39.7%; and `CCCCSC1=C(Cl)CN(c2ccc(Cl)cc2)C1=O`, with 140%; and `CC(=O)/C(N=Nc1ccc2oc(=O)ccc2c1)=C(\C)O`, with 23.8%. As for `CCOC(=O)c1c(NC(=O)c2ccc(C(F)(F)F)cc2)sc2c3c(ccc12)OCN(C)C3`, the growth was -15.7% (active).
